Assay results: PubChem BioAssay (Tox21)
Where “and” joins values, the source holds several entries; their conditions need not be identical. Equal values may be shown once. Results filed as inconclusive are left out. Some compounds were tested as several samples or in several runs, with calls that do not always agree. Calls of active or inactive are those of the source. Unless noted, calls come from the whole dose curve; as a rule, active = well fitted curve in the direction sought with a large enough effect in the repeat runs; inconclusive = weak or mixed curves; inactive = no such curve, though single readings can be large; an effect the other way counts as inactive or inconclusive.

How the values were obtained:
[1] = qHTS assay to identify small molecule agonists of the estrogen receptor alpha (ER-alpha) signaling pathway in the presence of an antagonist - cell viability counter screen (AID 1259386);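 note: cells exposed to compounds for 22 h at 37 °C before the viability read; nearly all actives have a fitted effect of over 30% in size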; note: potency is the fitted concentration of half-maximal effect
In short: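 VM7Luc4E2 cells (endogenous full-length ER-alpha, 4×ERE-luciferase) were held 5 days in phenol red-free medium with 10% charcoal-stripped FBS, plated, then given 10.0nM ICI-182,780 and compounds at 15 concentrations for 22hr at 37C; viability read by CellTiter-Fluor fluorescence.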

[2] = biological target: Progesterone receptor (Homo sapiens) (UniProt P06401); experiment: qHTS assay to identify small molecule agonists of the progesterone receptor (PR) signaling pathway (AID 1346784; calls by dose curve; note: nearly all actives have a fitted effect of over 30% in size; note: potency is the fitted concentration of half-maximal effect)
In short: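 Cells (PR-UAS-bla HEK 293T, GripTite) were plated in assay medium containing 2% charcoal-stripped FBS and incubated 6 hr. Test compounds in DMSO were added for 16 hr at 37C. FRET substrate was then loaded for 2 hr at room temperature before fluorescence reading.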

[3] = qHTS assay to identify small molecule agonists of the progesterone receptor (PR) signaling pathway - cell viability counter screen (AID 1346799; calls by dose curve; note: nearly all actives have a fitted effect of over 45% in size; note: potency is the fitted concentration of half-maximal effect)
In short: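 Cells (PR-UAS-bla HEK293T) are plated at 3,000/well in 2% charcoal-stripped FBS medium, rested 6 hr, dosed and incubated 16 hr at 37C. CellTiter-Glo is then added and luminescence measured after 30 min at room temperature.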

[4] = qHTS assay to identify small molecule antagonists of the TGF-beta/Smad signaling pathway - cell viability counter screen (AID 1346824); note: nearly all actives have a fitted effect of over 50% in size; note: potency is the fitted concentration of half-maximal effect
In short: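 SBE-bla HEK 293T cells were plated overnight at 37 C, then given compounds in DMSO plus TGF-beta1 (added as 0.25 ng/mL solution) for 5 hr. After the bla read, CellTiter-Glo was added to the same wells and luminescence read after 30 min at room temperature.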

[5] = qHTS assay to identify small molecule agonists of the TGF-beta/Smad signaling pathway - cell viability counter screen (AID 1346829); note: nearly all actives have a fitted effect of over 45% in size; note: potency is the fitted concentration of half-maximal effect
In short: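 Cytotoxicity counter screen: CellTiter-Glo luminescence (30 min, room temperature) measured in the SBE-bla HEK 293T reporter wells after 5 hr compound treatment at 37 C and the 2 hr substrate step.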

[6] = qHTS assay to identify small molecule agonists of the TGF-beta/Smad signaling pathway (AID 1346859; active = well fitted activation curve with a large enough effect in the signal ratio in the repeat runs, not every such curve was filed as active; the % refers to the signal ratio; note: series mostly up to about 77 µM)
In short: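 Reporter line: HEK 293T with stably integrated SBE-controlled beta-lactamase. Compound exposure lasts 5 hr at 37 C and 5% CO2; substrate loading follows for 2 hr at room temperature, with emission read at 460 and 530 nm.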

[7] = Human pregnane X receptor (PXR) small molecule agonists, qHTS cell viability counter screen (AID 1346977); note: nearly all actives have a fitted effect of over 50% in size; note: potency is the fitted concentration of half-maximal effect
In short: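 Cytotoxicity counter screen run in the same wells as the PXR luciferase assay, using PXR-Luc HepG2 cells in charcoal-stripped serum medium. Viability: CellTiter-Fluor fluorescence after 24hr compound treatment.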

[8] = Caspase-3/7 induction in HepG2 cells by small molecules, qHTS assay (AID 1346978); note: nearly all actives have a fitted effect of over 15% in size
In short: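 Wild-type HepG2 cells (2,000/well) were settled 5 h at 37 C, 5% CO2, then exposed to compounds in DMSO for 17 h. Caspase-3/7 activity was read by luminescence 30 min after adding Caspase-Glo 3/7 reagent at room temperature.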

[9] = Caspase-3/7 induction in CHO-K1 cells by small molecules, qHTS assay (AID 1346980); note: nearly all actives have a fitted effect of over 15% in size; note: potency is the fitted concentration of half-maximal effect
In short: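 Wild-type cells were seeded at 1,500 per well and settled 5 hr at 37 C, 5% CO2, then exposed to DMSO-dissolved compounds for 17 hr. Caspase-Glo 3/7 reagent was added, and luminescence was read after 30min at room temperature.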

[10] = Caspase-3/7 induction in HepG2 cells by small molecules, qHTS cell viability counter screen (AID 1346981); note: nearly all actives have a fitted effect of over 30% in size; note: potency is the fitted concentration of half-maximal effect
In short: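 Wild-type HepG2 cells (2,000/well) were allowed to settle for 5 hr at 37 C, 5% CO2, then dosed with compounds in DMSO by pin transfer. After 16 hr at 37 C, CellTiter-Fluor was added and fluorescence read 1 hr later.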

[11] = biological target: Nuclear receptor subfamily 1 group I member 2 (Homo sapiens) (UniProt O75469); experiment: Human pregnane X receptor (PXR) small molecule agonists, qHTS assay (AID 1346982); note: nearly all actives have a fitted effect of over 35% in size; note: potency is the fitted concentration of half-maximal effect
In short: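 PXR-Luc HepG2 cells (CYP3A4 promoter-driven luciferase) were seeded in medium with 5% charcoal-stripped FBS, left 5 hr at 37 C, then exposed to compounds in DMSO for 24 hr. Luminescence was read after ONE-Glo addition.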

[12] = biological target: Nuclear receptor subfamily 1 group I member 2 (Rattus norvegicus) (UniProt Q9R1A7); experiment: Rat pregnane X receptor (rPXR) activation by small molecules, qHTS assay (AID 1346983); conditions: rPXR luciferase reporter cells, One-Glo luminescence, 24 h; stronger effect = higher value; note: nearly all actives have a fitted effect of over 20% in size
In short: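 Cell-based rPXR luciferase reporter assay, 2,000 cells per well, rested 5hr at 37 C before compound addition in DMSO, then 24 hr at 37 C. One-Glo reagent was added and luminescence read after 30 min at room temperature.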

[13] = biological target: Nuclear receptor subfamily 1 group I member 2 (Homo sapiens) (UniProt O75469); experiment: CYP3A4 induction through human pregnane X receptor (PXR) by small molecules, qHTS assay (AID 1346984); note: nearly all actives have a fitted effect of over 40% in size
In short: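 DPX-2 cells (HepG2 co-transfected with PXR and CYP3A4 promoter-luciferase) treated with compounds 24 h at 37C; luciferin-IPA CYP3A4 substrate 3uM final added for 3 h, then One-Glo; luminescence read. qHTS format.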

[14] = biological target: Nuclear receptor subfamily 1 group I member 2 (Homo sapiens) (UniProt O75469); experiment: Human pregnane X receptor (PXR) activation by small molecules, qHTS assay (AID 1346985); note: nearly all actives have a fitted effect of over 40% in size
In short: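 DPX-2 cells (HepG2 co-transfected with a PXR response element and a CYP3A4-promoter luciferase construct) were seeded at 2,000 per well, rested 5 hr at 37C, then exposed to DMSO-dissolved compounds for 24 hr. Activation was read as luciferase luminescence.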

[15] = biological target: Thyrotropin receptor (Homo sapiens) (UniProt P16473); experiment: qHTS assay to identify small molecule antagonists of the thyroid stimulating hormone receptor (TSHR) signaling pathway (AID 1259385; calls by dose curve; note: nearly all actives have a fitted effect of over 20% in size)
In short: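 TSHR-HEK293 cells were plated and held 18 h at 37C/5% CO2, then given compound plus Ro20-1724 and stimulated with TSH at 1.5 ng/mL final. After 30 min at room temperature, cAMP was detected with cAMP-d2/anti-cAMP-cryptate (1 h) by fluorescence.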

[16] = qHTS assay to identify small molecule antagonists of the progesterone receptor (PR) signaling pathway - cell viability counter screen (AID 1346798); note: nearly all actives have a fitted effect of over 50% in size; note: potency is the fitted concentration of half-maximal effect
In short: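 Counter screen for cytotoxicity: viability of PR-UAS-bla HEK293T cells was measured with CellTiter-Glo luminescence following 16 hr compound exposure in the presence of R5020.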

[17] = biological target: Thyrotropin-releasing hormone receptor (Homo sapiens) (UniProt P34981); experiment: qHTS assay to identify small molecule antagonists of the thyrotropin-releasing hormone receptor (TRHR) signaling pathway (AID 1346877; active = well fitted inhibition curve with a large enough effect in the repeat runs, not every such curve was filed as active; note: series mostly up to about 51 µM)
In short: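 TRHR-expressing HEK293 cells were seeded, cultured 18 h at 37 °C, then loaded with calcium dye for 2 h. Compounds were pre-incubated 5 min at room temperature before 1 nM TRH (final) was added, and kinetic fluorescence was recorded for 3 min.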

[18] = biological target: Thyrotropin-releasing hormone receptor (Homo sapiens) (UniProt P34981); experiment: qHTS assay to identify small molecule agonists of the thyrotropin-releasing hormone receptor (TRHR) signaling pathway (AID 1346891; calls by dose curve; note: series mostly up to about 58 µM)
In short: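 Cells: TRHR-Hek293, seeded and incubated 18 h. Dye loading: 2 h at 37 °C. Compound added from DMSO stock by pin tool. Read-out: kinetic calcium fluorescence over 3 min.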

[19] = Caspase-3/7 induction in CHO-K1 cells by small molecules, qHTS cell viability counter screen (AID 1346979); note: nearly all actives have a fitted effect of over 35% in size; note: potency is the fitted concentration of half-maximal effect
In short: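 Cytotoxicity counter screen run in parallel with the caspase-3/7 assay: CHO-K1 cells, 16hr compound treatment at 37C, then CellTiter-Fluor for 1hr before fluorescence reading.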

[20] = biological target: Progesterone receptor (Homo sapiens) (UniProt P06401); experiment: qHTS assay to identify small molecule antagonists of the progesterone receptor (PR) signaling pathway (AID 1346795; active = well fitted inhibition curve with a large enough effect in the signal ratio in the repeat runs, not every such curve was filed as active; the % refers to the signal ratio; note: potency is the fitted concentration of half-maximal effect)
In short: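 Antagonist mode: compounds tested against 1 nM (final) promegestone stimulation in HEK293T cells expressing PR-UAS-bla reporter, 16 hr at 37C, 5% CO2; beta-lactamase activity detected via B/G FRET substrate after 2 hr at room temperature.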
% is set by controls: 0 for no effect and ±100 for the full control effect.

Progesterone receptor (Homo sapiens), sequence (P06401 whole entry, looked up): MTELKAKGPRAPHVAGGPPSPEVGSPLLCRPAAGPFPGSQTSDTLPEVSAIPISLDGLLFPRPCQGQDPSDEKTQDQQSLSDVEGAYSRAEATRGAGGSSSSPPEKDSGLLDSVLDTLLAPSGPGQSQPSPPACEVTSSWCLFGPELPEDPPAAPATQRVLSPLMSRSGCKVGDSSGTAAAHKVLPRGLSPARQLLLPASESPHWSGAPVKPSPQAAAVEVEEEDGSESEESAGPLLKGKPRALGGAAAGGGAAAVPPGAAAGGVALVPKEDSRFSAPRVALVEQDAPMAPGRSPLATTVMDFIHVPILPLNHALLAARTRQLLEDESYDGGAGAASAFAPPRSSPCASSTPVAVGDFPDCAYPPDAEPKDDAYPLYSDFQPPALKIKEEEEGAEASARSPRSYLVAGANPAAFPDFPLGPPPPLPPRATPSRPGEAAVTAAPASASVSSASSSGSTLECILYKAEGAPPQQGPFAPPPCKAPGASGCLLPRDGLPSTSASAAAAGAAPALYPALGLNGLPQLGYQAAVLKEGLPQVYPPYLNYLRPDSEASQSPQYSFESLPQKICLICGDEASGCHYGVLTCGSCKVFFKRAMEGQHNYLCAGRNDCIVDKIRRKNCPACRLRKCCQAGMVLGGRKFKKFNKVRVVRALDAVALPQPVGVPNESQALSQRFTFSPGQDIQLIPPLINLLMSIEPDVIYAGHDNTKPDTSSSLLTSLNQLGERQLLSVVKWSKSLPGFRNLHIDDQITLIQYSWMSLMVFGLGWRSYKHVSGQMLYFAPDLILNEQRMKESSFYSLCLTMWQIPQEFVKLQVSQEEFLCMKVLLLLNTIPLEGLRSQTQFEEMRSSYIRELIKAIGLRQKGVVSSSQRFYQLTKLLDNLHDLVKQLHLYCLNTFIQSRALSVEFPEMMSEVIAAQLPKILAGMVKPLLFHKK
Nuclear receptor subfamily 1 group I member 2 (Rattus norvegicus), sequence (Q9R1A7 whole entry, looked up): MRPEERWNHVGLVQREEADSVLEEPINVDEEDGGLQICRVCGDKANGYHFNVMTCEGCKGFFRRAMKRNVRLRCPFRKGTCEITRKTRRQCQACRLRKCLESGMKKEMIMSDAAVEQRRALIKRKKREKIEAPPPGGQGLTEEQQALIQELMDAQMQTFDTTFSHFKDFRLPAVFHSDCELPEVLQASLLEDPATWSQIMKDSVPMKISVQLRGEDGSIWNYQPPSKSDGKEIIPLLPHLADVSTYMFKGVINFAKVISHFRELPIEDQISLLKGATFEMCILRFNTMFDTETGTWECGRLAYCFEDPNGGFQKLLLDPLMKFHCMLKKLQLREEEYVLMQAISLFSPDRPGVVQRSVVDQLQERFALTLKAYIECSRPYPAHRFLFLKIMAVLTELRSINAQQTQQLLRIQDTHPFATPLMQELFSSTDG
Thyrotropin receptor (Homo sapiens), sequence (P16473 whole entry, looked up): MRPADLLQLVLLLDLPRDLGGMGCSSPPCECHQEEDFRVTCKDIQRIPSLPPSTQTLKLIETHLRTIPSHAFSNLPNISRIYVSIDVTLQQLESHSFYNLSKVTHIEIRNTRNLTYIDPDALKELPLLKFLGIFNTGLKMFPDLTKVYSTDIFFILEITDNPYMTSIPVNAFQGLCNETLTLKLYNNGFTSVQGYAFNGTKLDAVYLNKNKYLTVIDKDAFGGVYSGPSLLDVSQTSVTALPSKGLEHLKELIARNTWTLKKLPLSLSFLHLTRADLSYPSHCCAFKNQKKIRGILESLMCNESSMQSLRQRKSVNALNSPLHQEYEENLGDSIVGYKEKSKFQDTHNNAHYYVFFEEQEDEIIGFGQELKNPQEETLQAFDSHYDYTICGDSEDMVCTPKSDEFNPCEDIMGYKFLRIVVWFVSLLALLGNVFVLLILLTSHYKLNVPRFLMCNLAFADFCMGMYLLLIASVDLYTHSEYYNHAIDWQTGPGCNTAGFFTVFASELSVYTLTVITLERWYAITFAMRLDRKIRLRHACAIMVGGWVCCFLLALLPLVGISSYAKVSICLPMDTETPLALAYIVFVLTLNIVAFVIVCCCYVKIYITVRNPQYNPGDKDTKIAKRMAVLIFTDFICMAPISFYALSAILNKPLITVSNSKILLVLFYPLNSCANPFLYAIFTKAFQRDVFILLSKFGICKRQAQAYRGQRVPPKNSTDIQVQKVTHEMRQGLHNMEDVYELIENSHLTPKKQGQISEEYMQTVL
Thyrotropin-releasing hormone receptor (Homo sapiens), sequence (P34981 whole entry, looked up): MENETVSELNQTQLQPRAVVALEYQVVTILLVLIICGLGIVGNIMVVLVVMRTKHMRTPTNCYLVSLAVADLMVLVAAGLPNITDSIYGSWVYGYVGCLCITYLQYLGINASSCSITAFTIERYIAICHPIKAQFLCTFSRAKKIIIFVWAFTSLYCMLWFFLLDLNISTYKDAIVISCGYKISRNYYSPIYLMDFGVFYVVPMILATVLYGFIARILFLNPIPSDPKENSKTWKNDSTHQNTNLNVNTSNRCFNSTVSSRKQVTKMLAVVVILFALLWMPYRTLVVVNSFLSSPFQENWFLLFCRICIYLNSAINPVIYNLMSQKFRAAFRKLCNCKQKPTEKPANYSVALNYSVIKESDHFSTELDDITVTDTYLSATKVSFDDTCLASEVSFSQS
Nuclear receptor subfamily 1 group I member 2 (Homo sapiens), sequence (O75469 whole entry, looked up): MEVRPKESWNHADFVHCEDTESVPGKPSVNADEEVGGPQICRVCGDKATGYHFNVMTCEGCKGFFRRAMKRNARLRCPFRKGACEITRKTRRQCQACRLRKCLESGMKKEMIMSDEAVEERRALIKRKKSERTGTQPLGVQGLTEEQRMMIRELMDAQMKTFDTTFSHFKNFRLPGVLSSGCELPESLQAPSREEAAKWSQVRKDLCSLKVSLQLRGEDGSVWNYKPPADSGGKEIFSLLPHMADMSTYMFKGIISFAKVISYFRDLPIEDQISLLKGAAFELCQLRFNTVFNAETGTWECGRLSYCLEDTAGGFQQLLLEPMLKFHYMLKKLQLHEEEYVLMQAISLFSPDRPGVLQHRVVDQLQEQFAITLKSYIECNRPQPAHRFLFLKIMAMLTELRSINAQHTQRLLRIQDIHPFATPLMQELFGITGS

C[C@]12CCC(=O)C(O)=C1CC[C@@H]1[C@@H]2CC[C@]2(C)C(=O)CC[C@@H]12
inactive: Potency [1] | Potency [2] | Potency [3] | Potency [4] | Potency [5] | outcome [6] | Potency [7] | Potency [8] | Potency [9] | Potency [10] | max activation [12] -2.61% | outcome [13] | outcome [14]
54.5 µM (active) and inactive: Potency [11]

C[C@]12CCC(=O)C[C@@H]1CC[C@@H]1[C@@H]2CC[C@]2(C)[C@@H](O)CC[C@@H]12
inactive: Potency [1] | Potency [4] | Potency [5] | outcome [6] | Potency [7] | Potency [8] | Potency [9] | Potency [10] | max activation [12] -5.43%
active: Potency [2] 3.03 µM and 1.94 µM | Potency [3] 48 µM

CCCCCCOC(=O)c1ccccc1C(=O)OCCCCCC
inactive: outcome [15] | Potency [1] | Potency [16] | Potency [3] | Potency [4] | Potency [5] | outcome [6] | Potency [17] | Potency [18] | Potency [7] | Potency [8] | Potency [19] | Potency [9] | Potency [10]
55.6 µM (active) and inactive: Potency [11]

N#CCCCl
inactive: outcome [15] | Potency [1] | Potency [20] | Potency [16] | Potency [3] | Potency [4] | Potency [5] | outcome [6] | Potency [7] | Potency [8] | Potency [19] | Potency [9] | Potency [11]

CN(C)c1ccc(C(=O)c2ccc(N(C)C)cc2)cc1
inactive: outcome [15] | Potency [2] | Potency [3] | Potency [4] | Potency [5] | outcome [6] | Potency [17] | Potency [18] | Potency [9]
active: Potency [20] 27.3 µM | Potency [7] 54.5 µM | Potency [19] 24.3 µM | Potency [10] 48.6 µM | Potency [11] 48.1 µM and 17.2 µM

COc1ccc(C(CN(C)C)C2(O)CCCCC2)cc1 (stereo unspecified)
inactive: outcome [15] | Potency [1] | Potency [20] | Potency [16] | Potency [3] | Potency [4] | Potency [5] | outcome [6] | Potency [7] | Potency [8] | Potency [19] | Potency [9] | Potency [10] | Potency [11] | max activation [12] -0.342% | outcome [13] | outcome [14]

CC(C)=CC1C(C(=O)OCc2coc(Cc3ccccc3)c2)C1(C)C (stereo unspecified)
inactive: Potency [1] | Potency [16] | Potency [3] | Potency [4] | Potency [5] | outcome [6] | Potency [7] | Potency [8] | Potency [19] | Potency [9] | Potency [10]
active: Potency [20] 48.6 µM | Potency [11] 24.3 µM

CCC(C)(c1ccc(O)cc1)c1ccc(O)cc1
inactive: outcome [15] | Potency [1] | Potency [4] | Potency [5] | outcome [6] | Potency [17] | Potency [18] | Potency [7] | Potency [8] | Potency [9] | Potency [10]
active: Potency [20] 4.32 µM | Potency [19] 61.1 µM | Potency [11] 12.2 µM and 5.45 µM

CCOC(=S)S
active: Potency [16] 4.86 µM | Potency [3] 4.86 µM | Potency [9] 61.1 µM
inactive: outcome [15] | Potency [1] | Potency [4] | Potency [5] | outcome [6] | Potency [7] | Potency [8] | Potency [10]

Clc1nc(Cl)nc(Cl)n1
inactive: Potency [1] | Potency [20] | Potency [16] | Potency [3] | Potency [4] | Potency [5] | outcome [6] | Potency [17] | Potency [18] | Potency [7] | Potency [8] | Potency [19] | Potency [9] | Potency [10] | Potency [11]

CCC(C)c1ccc(O)cc1 (stereo unspecified)
inactive: Potency [1] | Potency [20] | Potency [16] | Potency [3] | Potency [4] | Potency [5] | outcome [6] | Potency [17] | Potency [18] | Potency [7] | Potency [8] | Potency [9] | Potency [10] | Potency [11]

O=C(Nc1ccc(Br)cc1)c1cc(Br)cc(Br)c1O
inactive: outcome [15] | Potency [3] | Potency [17] | Potency [18] | Potency [8] | Potency [9] | max activation [12] -12.3% | outcome [14]
active: Potency [1] 21.6 µM and 9.69 µM | Potency [16] 12.1 µM and 21.7 µM | Potency [4] 30.8 µM and 21.9 µM and 19 µM | Potency [5] 24.5 µM and 43.6 µM and 23.9 µM | Potency [7] 6.31 µM and 8.63 µM and 10.6 µM | Potency [19] 17.2 µM and 15.4 µM | Potency [11] 13.6 µM and 13.7 µM and 21.1 µM

CC(C)(OOC(C)(C)c1ccccc1)c1ccccc1
inactive: outcome [15] | Potency [1] | Potency [16] | Potency [3] | Potency [4] | Potency [5] | outcome [6] | Potency [17] | Potency [18] | Potency [7] | Potency [8] | Potency [19] | Potency [9] | Potency [10] | Potency [11]
